Assay results as given in the supplement of paper PMC10849652.
The full data set covers some 7,900 targets. This sample favours those with a hit. About 0.6% of all pairs of compound and target were hits.

How the values were obtained:
Assay in all cases: log2 fold change, soluble protein after heating vs DMSO (PISA); higher = thermal stabilisation; K562 cells, 10 uM, 30 min; active = over 0.2 and 3.5 SD of the protein, either way, in both replicates (recomputed)
[1] = compound: CS(=O)(=O)c1ccc(-c2cnc(N)c(C(=O)Nc3ccccc3)n2)cc1
Outline: (§1)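 Values are thermal stability changes relative to control samples and are taken from duplicates. They are stated as log2 fold changes. Before quantification by TMTpro 16plex LC-MS/MS with equalised channel sums, K562 cells at 2×10^6 cells/mL were treated with 10 μM compound for 30 min, heated in aliquots for 3 min across 48°C-58°C, pooled, extracted in PBS with 0.5% NP-40 at 4°C, and centrifuged at 21,000xg for 90 min to give the soluble supernatant.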

[2] = compound: C[C@@H](Oc1cc(-c2cnn(C3CCNCC3)c2)cnc1N)c1c(Cl)ccc(F)c1Cl [crizotinib]
Outline: as §1

[3] = compound: C[C@@H]1COCCN1C2=NC(=NC(=C2)C3(CC3)S(=O)(=O)C)C4=C5C=CNC5=CC=C4
Outline: as §1

[4] = compound: C[C@H](C1=CC=C(C=C1)C(=O)NC2=C3C=CNC3=NC=C2)N
Outline: as §1

[5] = compound: C[C@H](Nc1ncnc2nc[nH]c12)c1cc2cccc(Cl)c2c(=O)n1-c1ccccc1 [duvelisib]
Outline: as §1

[6] = compound: Cc1cc(Nc2cc(CN3CCOCC3)c3nc(C)c(Cc4ccc(Cl)cc4F)n3n2)n[nH]1 [gandotinib]
Outline: as §1

[7] = compound: Cc1cc(Nc2cc(N3CCN(C)CC3)nc(Sc3ccc(NC(=O)C4CC4)cc3)n2)n[nH]1 [tozasertib]
Outline: as §1

[8] = compound: Cc1cc(SCc2sc(-c3ccc(C(F)(F)F)cc3)nc2C)ccc1OCC(=O)O
Outline: as §1

[9] = compound: Cc1ccc(-n2nc(C(C)(C)C)cc2NC(=O)Nc2ccc(OCCN3CCOCC3)c3ccccc23)cc1 [doramapimod]
Outline: as §1

[10] = compound: Cc1ccc(C(=O)N(CCCN)[C@@H](c2nc3cc(Cl)ccc3c(=O)n2Cc2ccccc2)C(C)C)cc1 [ispinesib]
Outline: as §1

[11] = compound: Cc1ccc(NC(=O)c2ccc(CN3CC[C@H](N(C)C)C3)c(C(F)(F)F)c2)cc1Nc1nccc(-c2cncnc2)n1 [bafetinib]
Outline: as §1

[12] = compound: Cc1cccc(CC(=O)N2CCc3c2ccc(-c2cn(C)c4ncnc(N)c24)c3F)n1
Outline: as §1

[13] = compound: Cc1cn(-c2cc(NC(=O)c3ccc(C)c(Nc4nccc(-c5cccnc5)n4)c3)cc(C(F)(F)F)c2)cn1 [nilotinib]
Outline: as §1

[14] = compound: Cc1nc(Nc2n[nH]c3c2CN(C(=O)N[C@H](CN(C)C)c2ccccc2)C3(C)C)c2sccc2n1
Outline: as §1

[15] = compound: Cc1nc(Nc2ncc(C(=O)Nc3c(C)cccc3Cl)s2)cc(N2CCN(CCO)CC2)n1 [dasatinib]
Outline: as §1

[16] = compound: Cc1ncc(-c2ccnc(Nc3ccc(S(C)(=O)=O)cc3)n2)n1C(C)C
Outline: as §1

[17] = compound: Cn1cc(-c2ccc3c(c2)CCN3C(=O)Cc2cccc(C(F)(F)F)c2)c2c(N)ncnc21
Outline: as §1

[18] = compound: Cn1cc(-c2ccc3nnc(C(F)(F)c4ccc5ncccc5c4)n3n2)cn1
Outline: as §1

[19] = compound: Cn1cncc1[C@@](N)(c1ccc(Cl)cc1)c1ccc2c(c1)c(-c1cccc(Cl)c1)cc(=O)n2C [tipifarnib]
Outline: as §1

[20] = compound: FC(F)(F)c1ccc(/C=C/c2nc(COc3ccc(CCCCn4ccnn4)cc3)co2)cc1 [mubritinib]
Outline: as §1

Measured: log2 fold change

MFSD5 isoform 2 (UniProt Q6N075)
Chain of UniProt Q6N075 (Q6N075 whole entry, looked up): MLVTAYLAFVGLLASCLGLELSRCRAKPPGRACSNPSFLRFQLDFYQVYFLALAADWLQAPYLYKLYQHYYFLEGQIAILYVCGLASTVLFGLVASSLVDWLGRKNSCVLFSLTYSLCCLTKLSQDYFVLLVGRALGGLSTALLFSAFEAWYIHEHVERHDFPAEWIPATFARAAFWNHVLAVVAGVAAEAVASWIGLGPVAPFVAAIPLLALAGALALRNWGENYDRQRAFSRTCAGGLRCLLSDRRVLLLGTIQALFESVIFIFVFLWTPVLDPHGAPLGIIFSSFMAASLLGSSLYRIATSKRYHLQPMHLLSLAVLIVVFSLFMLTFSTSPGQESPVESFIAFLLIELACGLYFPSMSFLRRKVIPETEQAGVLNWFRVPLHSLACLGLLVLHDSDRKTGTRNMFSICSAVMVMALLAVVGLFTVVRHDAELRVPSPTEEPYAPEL
inactive: [1] 0.069 | [2] -0.039 | [3] -0.04 | [4] -0.046 | [5] 0.112 | [6] -0.045 | [7] 0.144 | [8] -0.004 | [9] 0.004 | [10] 0.051 | [11] -0.126 | [12] 0.009 | [13] 0.054 | [14] 0.055 | [15] -0.029 | [16] -0.057 | [17] -0.048 | [18] 0.009 | [19] 0.141 | [20] 0.128

LBR (UniProt Q14739)
Chain of UniProt Q14739 (Q14739 whole entry, looked up): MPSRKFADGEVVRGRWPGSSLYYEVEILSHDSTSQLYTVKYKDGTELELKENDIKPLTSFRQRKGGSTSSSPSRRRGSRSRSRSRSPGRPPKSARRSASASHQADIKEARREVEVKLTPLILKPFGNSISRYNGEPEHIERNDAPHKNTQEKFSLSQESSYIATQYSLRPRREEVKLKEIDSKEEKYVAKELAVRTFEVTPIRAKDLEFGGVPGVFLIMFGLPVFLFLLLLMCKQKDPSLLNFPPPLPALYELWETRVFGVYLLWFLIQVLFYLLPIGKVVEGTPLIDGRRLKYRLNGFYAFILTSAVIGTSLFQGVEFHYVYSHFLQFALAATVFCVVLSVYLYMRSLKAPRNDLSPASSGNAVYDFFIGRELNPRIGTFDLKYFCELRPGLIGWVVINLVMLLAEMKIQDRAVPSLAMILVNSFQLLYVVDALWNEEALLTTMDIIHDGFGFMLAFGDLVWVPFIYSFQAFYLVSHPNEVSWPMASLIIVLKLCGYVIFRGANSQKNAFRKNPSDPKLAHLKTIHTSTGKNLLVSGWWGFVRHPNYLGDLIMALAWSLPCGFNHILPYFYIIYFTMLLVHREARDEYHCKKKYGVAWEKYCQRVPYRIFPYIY
active: [6] -0.359
inactive: [1] 0.025 | [2] 0.152 | [3] 0.016 | [4] -0.031 | [5] -0.014 | [7] -0.026 | [8] 0.017 | [9] -0.02 | [10] -0.08 | [11] 0.113 | [12] 0.101 | [13] -0.201 | [14] -0.007 | [15] -0.017 | [16] -0.018 | [17] 0.041 | [18] 0.012 | [19] -0.141 | [20] 0.026

L2HGDH (UniProt Q9H9P8)
Chain of UniProt Q9H9P8 (Q9H9P8 whole entry, looked up): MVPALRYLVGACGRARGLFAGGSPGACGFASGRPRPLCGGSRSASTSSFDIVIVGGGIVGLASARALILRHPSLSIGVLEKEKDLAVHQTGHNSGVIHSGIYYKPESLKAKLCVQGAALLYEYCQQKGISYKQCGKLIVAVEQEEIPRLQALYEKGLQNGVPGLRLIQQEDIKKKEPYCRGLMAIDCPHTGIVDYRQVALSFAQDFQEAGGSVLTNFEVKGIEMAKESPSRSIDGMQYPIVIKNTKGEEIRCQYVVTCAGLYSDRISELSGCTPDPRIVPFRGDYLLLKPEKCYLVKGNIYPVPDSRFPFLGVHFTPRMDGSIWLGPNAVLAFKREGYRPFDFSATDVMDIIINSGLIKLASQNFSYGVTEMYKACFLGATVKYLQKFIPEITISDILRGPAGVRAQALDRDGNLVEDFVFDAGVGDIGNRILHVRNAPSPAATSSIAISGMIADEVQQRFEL
inactive: [1] 0.04 | [2] -0.081 | [3] 0.124 | [4] -0.025 | [5] 0.063 | [6] 0.024 | [7] -0.082 | [8] 0.039 | [9] -0.02 | [10] -0.083 | [11] -0.089 | [12] -0.037 | [13] 0.06 | [14] 0.002 | [15] -0.046 | [16] -0.002 | [17] 0.077 | [18] 0.053 | [19] 0.021 | [20] 0.061

LIMD1 (UniProt Q9UGP4)
inactive: [1] -0.03 | [2] 0.005 | [3] -0.007 | [4] -0.071 | [5] -0.032 | [6] 0.011 | [7] 0.039 | [8] 0.042 | [9] -0.01 | [10] 0.008 | [11] -0.143 | [12] 0.017 | [13] 0.023 | [14] -0.085 | [15] 0.001 | [16] -0.008 | [17] 0.021 | [18] -0.015 | [19] -0.071 | [20] 0.012

LEO1 (UniProt Q8WVC0)
inactive: [1] 0.092 | [2] 0.026 | [3] -0.202 | [4] -0.126 | [5] 0.008 | [6] -0.031 | [7] 0.114 | [8] -0.008 | [9] 0.071 | [10] 0.052 | [11] -0.003 | [12] 0.008 | [13] -0.125 | [14] -0.045 | [15] 0.049 | [16] -0.094 | [17] -0.026 | [18] 0.023 | [19] -0.009 | [20] 0.035

LIAS (UniProt O43766)
inactive: [1] 0.035 | [2] 0.03 | [3] 0.039 | [4] 0.075 | [5] 0.043 | [6] 0.086 | [7] -0.015 | [8] -0.08 | [9] 0 | [10] -0.24 | [11] -0.034 | [12] -0.079 | [13] 0.038 | [14] 0.003 | [15] 0.028 | [16] -0.059 | [17] -0.017 | [18] 0.059 | [19] 0.098 | [20] 0.002

MIEF1 (UniProt Q9NQG6)
Chain of UniProt Q9NQG6 (Q9NQG6 whole entry, looked up): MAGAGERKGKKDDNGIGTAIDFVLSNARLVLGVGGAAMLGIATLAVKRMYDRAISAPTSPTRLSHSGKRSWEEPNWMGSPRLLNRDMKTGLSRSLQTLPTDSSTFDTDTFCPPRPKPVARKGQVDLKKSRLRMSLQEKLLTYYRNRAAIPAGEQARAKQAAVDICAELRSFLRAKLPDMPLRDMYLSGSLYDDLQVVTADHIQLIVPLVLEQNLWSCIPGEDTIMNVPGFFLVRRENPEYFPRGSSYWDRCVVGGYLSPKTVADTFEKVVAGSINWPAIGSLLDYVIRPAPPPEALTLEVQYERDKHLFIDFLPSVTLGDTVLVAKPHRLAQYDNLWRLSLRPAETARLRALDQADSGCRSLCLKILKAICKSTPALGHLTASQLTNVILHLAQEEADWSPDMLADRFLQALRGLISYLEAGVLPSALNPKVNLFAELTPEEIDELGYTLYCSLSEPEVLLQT
active: [2] -0.31 | [10] -0.489
inactive: [1] 0.088 | [3] -0.005 | [4] -0.046 | [5] 0.096 | [6] 0.095 | [7] -0.038 | [8] 0.065 | [9] 0.007 | [11] -0.133 | [12] 0.006 | [13] 0.022 | [14] -0.04 | [15] -0.028 | [16] 0.145 | [17] 0.09 | [18] 0.064 | [19] -0.039 | [20] -0.029

MCUR1 (UniProt Q96AQ8)
Chain of UniProt Q96AQ8 (Q96AQ8 whole entry, looked up): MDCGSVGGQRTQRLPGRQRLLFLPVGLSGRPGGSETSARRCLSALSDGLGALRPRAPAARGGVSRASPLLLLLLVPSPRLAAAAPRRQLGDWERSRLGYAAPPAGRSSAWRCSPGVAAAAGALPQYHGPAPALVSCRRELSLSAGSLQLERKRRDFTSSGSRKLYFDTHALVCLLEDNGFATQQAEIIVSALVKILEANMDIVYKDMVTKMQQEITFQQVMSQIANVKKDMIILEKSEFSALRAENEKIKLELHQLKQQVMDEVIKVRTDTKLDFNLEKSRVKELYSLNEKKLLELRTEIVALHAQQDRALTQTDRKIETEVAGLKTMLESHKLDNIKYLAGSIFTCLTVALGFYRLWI
inactive: [1] 0.041 | [2] 0.082 | [3] 0.1 | [4] 0.044 | [5] 0.06 | [6] -0.021 | [7] 0.043 | [8] -0.017 | [9] -0.002 | [10] 0.255 | [11] 0 | [12] 0 | [13] 0.015 | [14] 0.015 | [15] -0.037 | [16] -0.004 | [17] 0.031 | [18] -0.091 | [19] -0.028 | [20] 0.044

IPO7 (UniProt O95373)
Chain of UniProt O95373 (O95373 whole entry, looked up): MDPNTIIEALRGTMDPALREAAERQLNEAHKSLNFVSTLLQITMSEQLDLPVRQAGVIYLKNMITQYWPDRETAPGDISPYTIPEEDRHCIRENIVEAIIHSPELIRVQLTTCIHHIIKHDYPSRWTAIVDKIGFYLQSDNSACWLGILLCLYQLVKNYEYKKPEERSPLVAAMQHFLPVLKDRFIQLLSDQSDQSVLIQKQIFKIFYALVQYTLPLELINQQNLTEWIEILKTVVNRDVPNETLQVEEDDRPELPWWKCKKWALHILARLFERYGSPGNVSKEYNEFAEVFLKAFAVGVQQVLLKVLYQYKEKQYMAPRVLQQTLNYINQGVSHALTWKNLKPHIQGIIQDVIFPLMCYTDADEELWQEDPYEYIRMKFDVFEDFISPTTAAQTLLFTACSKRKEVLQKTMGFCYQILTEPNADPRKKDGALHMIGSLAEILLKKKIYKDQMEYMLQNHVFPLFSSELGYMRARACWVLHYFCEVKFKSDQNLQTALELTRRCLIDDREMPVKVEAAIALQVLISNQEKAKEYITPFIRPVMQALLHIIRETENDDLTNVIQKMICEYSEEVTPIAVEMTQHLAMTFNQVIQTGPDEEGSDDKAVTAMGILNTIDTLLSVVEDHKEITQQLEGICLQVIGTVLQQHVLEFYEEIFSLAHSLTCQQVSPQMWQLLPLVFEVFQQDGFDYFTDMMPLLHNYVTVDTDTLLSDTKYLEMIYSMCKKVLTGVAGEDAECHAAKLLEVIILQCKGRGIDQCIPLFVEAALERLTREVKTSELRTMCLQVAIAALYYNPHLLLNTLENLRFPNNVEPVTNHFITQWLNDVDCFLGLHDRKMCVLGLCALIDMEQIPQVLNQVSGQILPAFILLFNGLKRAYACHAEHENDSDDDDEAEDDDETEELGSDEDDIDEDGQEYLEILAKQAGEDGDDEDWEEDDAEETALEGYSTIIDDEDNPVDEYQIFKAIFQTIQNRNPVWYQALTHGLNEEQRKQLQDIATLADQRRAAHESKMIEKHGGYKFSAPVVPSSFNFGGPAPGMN
inactive: [1] -0.011 | [2] -0.138 | [3] 0.042 | [4] -0.07 | [5] 0.029 | [6] -0.185 | [7] 0.102 | [8] 0.073 | [9] -0.054 | [10] -0.077 | [11] -0.018 | [12] 0.035 | [13] -0.058 | [14] -0.044 | [15] -0.074 | [16] -0.091 | [17] -0.018 | [18] 0.008 | [19] -0.126 | [20] 0.079

LUC7L (UniProt Q9NQ29)
Chain of UniProt Q9NQ29 (Q9NQ29 whole entry, looked up): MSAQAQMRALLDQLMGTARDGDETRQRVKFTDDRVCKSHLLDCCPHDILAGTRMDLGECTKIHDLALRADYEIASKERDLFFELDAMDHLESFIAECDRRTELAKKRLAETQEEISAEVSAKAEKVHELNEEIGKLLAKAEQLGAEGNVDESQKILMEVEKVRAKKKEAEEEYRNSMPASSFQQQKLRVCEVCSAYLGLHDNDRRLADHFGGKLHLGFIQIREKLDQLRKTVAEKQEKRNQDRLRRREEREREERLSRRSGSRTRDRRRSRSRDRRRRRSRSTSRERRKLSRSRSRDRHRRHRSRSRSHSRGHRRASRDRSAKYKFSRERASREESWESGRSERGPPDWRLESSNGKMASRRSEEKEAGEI
active: [14] -1.71
inactive: [1] -0.009 | [2] -0.028 | [3] -0.033 | [4] -0.001 | [5] -0.042 | [6] 0.199 | [7] 0.06 | [8] 0.033 | [9] 0.029 | [10] -0.007 | [11] 0.057 | [12] -0.046 | [13] 0.049 | [15] 0.062 | [16] 0.109 | [17] -0.095 | [18] -0.054 | [19] 0.049 | [20] -0.099

KDM5D isoform 3 (UniProt Q9BY66)
inactive: [1] -0.004 | [2] 0.038 | [3] -0.005 | [4] -0.054 | [5] 0.057 | [6] -0.051 | [7] 0.212 | [8] 0.125 | [9] 0.108 | [10] 0 | [11] 0.208 | [12] -0.049 | [13] 0.089 | [14] -0.054 | [15] -0.289 | [16] -0.047 | [17] -0.026 | [18] 0.058 | [19] -0.044 | [20] 0.203

LEMD2 (UniProt Q8NC56)
Chain of UniProt Q8NC56 (Q8NC56 whole entry, looked up): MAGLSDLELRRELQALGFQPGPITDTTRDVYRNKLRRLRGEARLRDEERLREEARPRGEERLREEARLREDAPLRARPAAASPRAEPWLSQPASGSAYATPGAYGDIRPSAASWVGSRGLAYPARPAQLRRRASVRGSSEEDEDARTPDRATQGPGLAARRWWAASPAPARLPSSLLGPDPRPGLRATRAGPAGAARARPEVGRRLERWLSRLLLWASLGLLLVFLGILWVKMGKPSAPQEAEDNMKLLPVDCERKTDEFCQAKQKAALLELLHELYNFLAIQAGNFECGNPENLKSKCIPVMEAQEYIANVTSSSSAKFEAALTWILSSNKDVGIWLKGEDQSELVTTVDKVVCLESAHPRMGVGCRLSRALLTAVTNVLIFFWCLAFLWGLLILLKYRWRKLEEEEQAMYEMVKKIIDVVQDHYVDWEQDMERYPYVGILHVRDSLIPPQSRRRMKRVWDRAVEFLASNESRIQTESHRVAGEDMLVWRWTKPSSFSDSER
active: [2] -0.286 | [10] -0.438
inactive: [1] -0.001 | [3] 0.084 | [4] -0.057 | [5] -0.016 | [6] -0.17 | [7] 0.008 | [8] 0.109 | [9] 0.079 | [11] -0.036 | [12] -0.008 | [13] -0.035 | [14] -0.123 | [15] -0.079 | [16] 0.011 | [17] 0.089 | [18] 0.008 | [19] -0.045 | [20] -0.021

MICOS13 (UniProt Q5XKP0)
Chain of UniProt Q5XKP0 (Q5XKP0 whole entry, looked up): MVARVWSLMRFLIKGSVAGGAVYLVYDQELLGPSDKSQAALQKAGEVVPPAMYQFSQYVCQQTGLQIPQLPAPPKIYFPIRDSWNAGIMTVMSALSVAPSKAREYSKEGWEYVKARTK
active: [10] -0.257
inactive: [1] 0.049 | [2] -0.164 | [3] 0.156 | [4] -0.08 | [5] 0.031 | [6] -0.216 | [7] -0.047 | [8] -0.055 | [9] -0.027 | [11] -0.114 | [12] 0.014 | [13] -0.054 | [14] 0.025 | [15] -0.085 | [16] 0.001 | [17] 0.046 | [18] 0.056 | [19] -0.111 | [20] 0.117

LARP1 (UniProt Q6PKG0)
inactive: [1] -0.04 | [2] -0.097 | [3] -0.172 | [4] 0.134 | [5] -0.121 | [6] 0.026 | [7] -0.001 | [8] 0.01 | [9] 0.06 | [10] -0.166 | [11] 0.049 | [12] 0.024 | [13] -0.063 | [14] -0.014 | [15] 0.014 | [16] -0.028 | [17] -0.067 | [18] -0.043 | [19] 0.047 | [20] -0.011

MICU1 isoform 3 (UniProt Q9BPX6)
Chain of UniProt Q9BPX6 (Q9BPX6 whole entry, looked up): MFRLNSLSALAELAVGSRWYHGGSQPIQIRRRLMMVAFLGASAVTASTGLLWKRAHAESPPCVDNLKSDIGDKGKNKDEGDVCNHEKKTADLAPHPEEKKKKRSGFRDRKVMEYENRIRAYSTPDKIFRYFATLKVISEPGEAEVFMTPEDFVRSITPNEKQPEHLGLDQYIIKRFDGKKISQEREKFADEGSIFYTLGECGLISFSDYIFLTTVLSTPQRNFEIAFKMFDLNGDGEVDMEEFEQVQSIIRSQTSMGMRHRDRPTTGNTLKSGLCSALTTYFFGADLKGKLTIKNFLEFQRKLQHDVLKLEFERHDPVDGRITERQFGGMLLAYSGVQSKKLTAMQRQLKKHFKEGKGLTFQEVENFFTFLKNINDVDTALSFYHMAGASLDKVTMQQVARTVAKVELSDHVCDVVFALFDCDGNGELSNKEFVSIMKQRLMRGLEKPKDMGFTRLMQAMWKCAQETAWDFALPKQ
inactive: [1] -0.024 | [2] -0.207 | [3] -0.101 | [4] 0.023 | [5] -0.04 | [6] -0.128 | [7] -0.102 | [8] 0.021 | [9] -0.011 | [11] -0.098 | [12] 0.106 | [13] -0.037 | [14] -0.012 | [15] -0.065 | [16] -0.022 | [17] -0.012 | [18] -0.055 | [19] -0.019 | [20] -0.064
active: [10] -0.458

MEAK7 (UniProt Q6P9B6)
inactive: [1] -0.005 | [3] 0.049 | [4] 0.005 | [5] 0.121 | [6] -0.224 | [7] 0.018 | [8] 0.024 | [9] 0.031 | [10] -0.139 | [11] -0.094 | [12] 0.042 | [13] 0.024 | [14] -0.036 | [15] -0.078 | [16] 0.025 | [17] 0.02 | [18] -0.03 | [19] -0.022 | [20] 0.052
active: [2] -0.259
